Assay outcomes from PubChem.
Rows were chosen to be rich in hits. Some 2.5% of all compounds tested hit in one or more screens of this group.
Cruzain inh Det = inhibitors of Trypanosoma cruzi cruzain with detergent; Potency, µM, for the others: max response, negative = inhibition, most hits filed as inhibitors; P25779; purified cruzain, Z-FR-AMC fluorescence, 0.01% Triton; hit rate 0.43% among 200,000;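 also: plate controls were neutral wells for no effect and buffer without enzyme for full effect; nearly all actives have a fitted effect of over 40% in size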
Target sequence (P25779 123-467 limits assumed): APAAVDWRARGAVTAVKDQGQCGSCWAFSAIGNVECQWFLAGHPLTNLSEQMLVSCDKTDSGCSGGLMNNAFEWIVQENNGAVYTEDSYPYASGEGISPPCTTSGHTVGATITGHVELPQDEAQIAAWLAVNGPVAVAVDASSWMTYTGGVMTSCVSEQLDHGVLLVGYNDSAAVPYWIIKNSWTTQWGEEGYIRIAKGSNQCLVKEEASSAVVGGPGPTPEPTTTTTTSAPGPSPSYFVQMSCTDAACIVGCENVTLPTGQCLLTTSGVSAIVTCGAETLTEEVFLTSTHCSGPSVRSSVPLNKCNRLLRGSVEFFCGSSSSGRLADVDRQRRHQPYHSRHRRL
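Purified cruzain (1.5 nM final) was preincubated with compounds for 15 min at room temperature in 100 mM sodium acetate pH 5.5, 5 mM DTT, 0.01% Triton X-100. Reaction started with 2 uM Z-FR-AMC; AMC fluorescence change over 60 s gave activity.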
Cruzain noTriton = blocks cruzain activity in detergent-free assay; purified cruzain, Z-FR-AMC fluorescence, no detergent; Potency, µM, for the others: max response, negative = inhibition, usual class: inhibitors; AID 1476; hit rate 2.3% among 200,000;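 also: plate controls were enzyme without inhibitor for no effect and buffer without enzyme for full effect; nearly all actives have a fitted effect of over 40% in size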
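Purified cruzain at 1.5 nM, pre-incubated 15 min with compound at room temperature in 100 mM sodium acetate pH 5.5, 5 mM DTT, 0.00005% Triton X-100. Reaction started with 2 uM Z-FR-AMC; AMC fluorescence increase over 60 s gives rate.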
Numbers without * were called inactive; ? = inconclusive. Calls follow the shape of the dose curve; as a rule, active = well fitted curve in the direction sought with a large enough effect; inconclusive = small, poorly fitted or top-dose-only effect, or another doubt; inactive = no such curve, though single readings can be large; an effect the other way counts as inactive or inconclusive. Potency is read from the fitted curve at half-maximal effect.

SMILES	Cruzain inh Det	Cruzain noTriton
Cc1nc(S/C(=C/c2ccc(-c3ccc(Cl)cc3)o2)C(=O)O)n[nH]1	-2%	13µM*
CNC(=S)N/N=C/c1cc(C)n(-c2ccc(Cl)c(Cl)c2)c1C	-9%	32µM*
O=C(Nc1ccc(Cl)c(Cl)c1)Nc1nc(-c2ccccc2)cs1	-2%	10µM*
CCN(CC)C(=O)c1sc(NC(=O)C2c3ccccc3Oc3ccccc32)c(C(=O)OC(C)C)c1C	-1%	-7%
Cc1nn(-c2ccccc2)c2c1C(c1ccc([N+](=O)[O-])cc1)N1C(=N2)C(=O)Nc2ccccc21 (stereo unspecified)	-10%	-9%
O=C(NNc1nc(-c2ccccc2)cs1)c1ccccc1	-1%	?
O=C(CSc1nccn1-c1ccc(F)cc1)Nc1ccc(OC(F)(F)F)cc1	-10%	?
COc1ccc(/C=C/C(=O)Nc2cc(S(=O)(=O)N3CCCCC3)ccc2N2CCCCC2)cc1OC	-2%	-28%
O=C1C2=C(Nc3ccccc3SC2c2c(F)cccc2Cl)c2ccccc21 (stereo unspecified)	-4%	-14%
COc1ccc(NC(=O)c2cc(C)nc3ccccc23)cc1S(=O)(=O)Nc1ccccc1Cl	-7%	?
Nc1nc(SCC(=O)O)[nH]c(=O)c1N	6%	4%
Cc1ccc(Nc2nc(-c3sc(NC(=O)c4ccc([N+](=O)[O-])cc4)nc3C)cs2)cc1	0%	7.9µM*
O=C(N/N=C/c1cccnc1)c1cc2c(ccc3ccccc32)o1	-22%	4%
COc1ccc(C)cc1N(C(=O)c1ccccc1)c1nc2ccccc2s1	-4%	?
CC(=O)N1c2ccc(S(=O)(=O)N(C)CC(=O)N(Cc3ccccc3)C(C)C)cc2CC1C (stereo unspecified)	0%	?
CC1(C)Cc2c(c(N3CCCCC3)[nH]c(=S)c2C#N)CS1	-1%	13µM*
COc1ccccc1N1CCN(S(=O)(=O)c2c(C)sc3ncn(CC(=O)N(C)c4ccc(Cl)cc4)c(=O)c23)CC1	-3%	?
CCOc1ccc(NC(=O)Cn2c(=O)n(Cc3ccc4c(c3)OCO4)c(=O)c3ccc(C(=O)NC4CCCCC4)cc32)cc1	-3%	-23%
Cc1cccc(-n2nc(C(=O)Nc3ccccc3)n3c(=O)cc(-c4ccccc4)nc23)c1	-1%	7.9µM*
CSc1ncnc2c1ncn2CC(=O)[C@H]1CC[C@H]2[C@H]3CCC4=CC(=O)CC[C@@]4(C)[C@@H]3CC[C@@]12C	0%	5%
Cc1cccc(NS(=O)(=O)c2ccc3c(c2)Cc2cc(S(=O)(=O)Nc4cccc(C)c4C)ccc2-3)c1C	1%	4µM*
O=C(/C=C/c1cccs1)c1ccc(Br)cc1	-5%	-4%
CS(=O)(=O)N1CCN(c2ccc(NC(=O)c3ccc(-c4ccc(Cl)cc4)o3)cc2)CC1	3%	?
CCC(C(=O)NCCc1ccc(OC)c(OC)c1)n1nc(C)c2sc3ccccc3c2c1=O (stereo unspecified)	-12%	?
C=CCn1c(=O)c2ccccc2n2c(SCC(=O)NCCc3ccccc3)nnc12	0%	-9%
SMILES	Cruzain inh Det	Cruzain noTriton
Nc1c2c(nc3sc4c(c13)CCCC4)CCCCCC2	-17%	25µM*
Cc1ccc(C)c(NC(=O)c2cc3c([nH]c4ccccc43)c(C)n2)c1	8%	7.9µM*
COc1ccc(-c2nn(-c3ccccc3)cc2/C=N/NC(=O)c2cccc(S(=O)(=O)Nc3ccccc3OC)c2)cc1	-7%	10µM*
O=C1CC(c2ccccc2)Sc2ccccc2N1Cc1ccc(F)cc1 (stereo unspecified)	-7%	-1%
COc1ccc(-c2cc(C(=O)OCC(=O)c3cccc([N+](=O)[O-])c3)c3cc(C)ccc3n2)cc1	1%	10µM*
CCOc1ccc(C(=O)Nc2nnc(S(=O)(=O)N(CC)c3ccccc3C)s2)cc1	-1%	4%
COc1ccc(-c2oc3ncn4nc(Cc5ccccc5)nc4c3c2-c2ccc(OC)cc2)cc1	-10%	10µM*
COc1ccc(-c2nc3sc(CCNC(=O)c4cccc(C(F)(F)F)c4)c(C)n3n2)cc1	-8%	?
c1ccc(B2OC[C@@H]3OB(c4ccccc4)O[C@H]([C@@H]4COB(c5ccccc5)O4)[C@@H]3O2)cc1	0%	-2%
Cc1ccc(NC(=O)c2nnn(Cc3ccccc3)c2N)cc1C	0%	-7%
COc1cc2c(C(=O)N3CCN(c4cccc(C)c4)C(C)C3)cn(CC(C)C)c(=O)c2cc1OC (stereo unspecified)	-5%	?
CCCCn1c(Nc2ccccc2)nc2ccccc21	1%	-5%
NNc1nc(-c2ccccc2)cc(-c2ccccc2O)n1	-5%	16µM*
COc1ccc(OC)c(Nc2ncc3c(n2)CCN(Cc2cc(OC)c(OC)c(OC)c2)C3)c1	0%	-2%
CC1=C(C(=O)Nc2ccccc2)C(c2ccco2)C(C#N)=C(SCC(=O)Nc2cccc(C)c2C)N1 (stereo unspecified)	-8%	?
COC(=O)c1c(C)oc2ccc(N(C(=O)Oc3ccccc3)S(=O)(=O)c3ccc(Cl)c([N+](=O)[O-])c3)cc12	-3%	7.9µM*
Cc1ccc2c(CC(=O)Nc3ccc(S(=O)(=O)N4CCCCC4C)cc3)coc2c1C (stereo unspecified)	-6%	?
Cc1ccc(OC(=O)c2cc(-c3ccc4c(c3)OCCO4)on2)c(C)c1	-9%	-7%
